Many of the other results were omitted from the sample, so hits are more common in it than they were.
LmPK inh: qHTS Assay for Inhibitors of Leishmania Mexicana Pyruvate Kinase (LmPK). Q27686. purified LmPK, Kinase-Glo ATP luminescence, 1 h. hit rate 0.37% among 290,000. AID 1721, 2009. Potency, µM (top dose mostly 57.5 µM), for inactives: at the top dose activity change, negative = inhibition, actives largely listed as inhibitors; active = well fitted curve in the direction sought with a large enough effect; inconclusive = small, poorly fitted or top-dose-only effect, or another doubt; inactive = no such curve, though single readings can be large; an effect the other way counts as inactive or inconclusive; note: potency is the fitted concentration of half-maximal effect; % is set by controls: 0 for no effect and ±100 for the full control effect
Target sequence (Q27686 whole entry, looked up): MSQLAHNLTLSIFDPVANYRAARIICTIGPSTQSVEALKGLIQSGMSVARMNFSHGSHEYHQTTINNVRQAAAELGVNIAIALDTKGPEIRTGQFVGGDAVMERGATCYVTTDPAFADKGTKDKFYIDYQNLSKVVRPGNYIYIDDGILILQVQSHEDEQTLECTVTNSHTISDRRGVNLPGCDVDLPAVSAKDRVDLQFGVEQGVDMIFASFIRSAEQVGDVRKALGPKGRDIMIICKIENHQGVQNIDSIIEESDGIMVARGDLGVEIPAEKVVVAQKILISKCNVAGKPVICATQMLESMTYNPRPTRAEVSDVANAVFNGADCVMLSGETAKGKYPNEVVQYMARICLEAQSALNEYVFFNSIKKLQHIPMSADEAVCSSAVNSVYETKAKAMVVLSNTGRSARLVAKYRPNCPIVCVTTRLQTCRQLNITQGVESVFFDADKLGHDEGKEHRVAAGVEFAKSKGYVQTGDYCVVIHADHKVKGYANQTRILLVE
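0.1 nM LmPK, 0.5 mM PEP, 0.1 mM ADP; 50 mM imidazole pH 7.2, 7 mM MgCl2, 50 mM KCl; 1 h RT. Kinase-Glo luminescence readout, normalized to no-enzyme (full inhibition) and uninhibited wells.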
SARS PLP yeast: qHTS of Yeast-based Assay for SARS-CoV PLP | Potency, µM (top dose mostly 32.9 µM), for the others: at the top dose activity, positive = growth rescue, usual class: activators | S. cerevisiae expressing SARS-CoV PLpro, growth rescue | AID 485353, 2010 | hit rate 0.19% among 330,000; note: potency is the fitted concentration of half-maximal effect; 0% is about no effect; nearly all actives have a fitted effect of over 55% in size
NS1 inh: qHTS Assay for Inhibitors of Influenza NS1 Protein Function. Potency, µM (top dose mostly 46.1 µM), for inactives: at the highest dose activity, positive = more growth. AID 2326, 2010. hit rate 0.4% among 270,000; note: potency is the fitted concentration of half-maximal effect; actives are rising curves; nearly all actives have a fitted effect of over 50% in size
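Growth recovery, yeast-based: influenza A NS1 expressed in S. cerevisiae causes slow growth, and suppressors are detected by OD600. The parent strain without NS1 is used as positive control.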
Shiga toxin inh: A qHTS for Small Molecule Inhibitors of Shiga Toxin. Vero cells, Shiga toxin protein synthesis inhibition reporter. hit rate 9.2% among 290,000. inhibition, % at 38.7 µM; in the data active = inhibition mostly above about 28%, no sharp cut-off; inactive = mostly below about 43%; note: 0% is about no effect
CHX counter: Cycloheximide Counterscreen for Small Molecule Inhibitors of Shiga Toxin. hit rate 12% among 300,000. max response, %. cell reporter, cycloheximide protein synthesis inhibition counterscreen; in the data active = max response mostly above about 13%, no sharp cut-off; inactive = mostly below about 14%; note: read at 38.3 µM for the half of the compounds with a filed dose; 0% is about no effect
Tb PYK inh: qHTS of Trypanosoma Brucei Inhibitors | TbPYK enzyme, Kinase-Glo Plus ATP luminescence, 45 min | Potency, µM (doses to about 76.8 µM), for inactives: top-dose activity, negative = inhibition, hits mostly inhibitors | hit rate 0.12% among 410,000 | AID 624173, 2012; active = well fitted curve in the direction sought with a large enough effect; inconclusive = small, poorly fitted or top-dose-only effect, or another doubt; inactive = no such curve, though single readings can be large; an effect the other way counts as inactive or inconclusive; note: potency is the fitted concentration of half-maximal effect; % is set by controls: 0 for no effect and ±100 for the full control effect; nearly all actives have a fitted effect of over 50% in size
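Enzyme and substrate buffer are dispensed first and compound is pin-transferred. ADP at 130 uM final then starts the reaction, which runs 45 min at room temperature. Detection reagent is added for 10 min before luminescence is imaged.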
Starred values were filed as active, the others as inactive; ? = inconclusive; . = no result given. Unless noted, calls come from the whole dose curve.

SMILES	LmPK inh	SARS PLP yeast	NS1 inh	Shiga toxin inh	CHX counter	Tb PYK inh
COc1ccc(CCN2CC(C(=O)Nc3nccs3)CC2=O)cc1OC (configuration not stated)	.	1%	.	.	.	0%
CC(NC(=O)COC(=O)CN1C(=O)NC2(CCCC2)C1=O)c1ccc(F)cc1 (configuration not stated)	.	.	.	.	.	-7%
O=C(Nc1c(C(=O)N2CCOCC2)oc2ccccc12)c1ccccc1Cl	-6%	0%	-22%	16	7	-5%
Cc1cccc(-n2ncc3c(N)ncnc32)c1	-5%	-9%	-12%	93	52*	-3%
O=c1c2ccccc2nnn1CCc1ccccc1	.	.	.	.	.	-13%
COc1cccc(C(=O)Nc2ccc(-n3nncc3C(C)(C)C)cc2)c1	2%	1%	.	64*	21*	-6%
C/C(N)=C(/C#N)C(=O)CSc1nc2ccc(C)cc2[nH]1	-11%	-6%	-8%	86*	56*	-10%
COc1cc(C2N=C(N)Nc3nc4ccccc4n32)ccc1OCC(=O)O (configuration not stated)	.	.	.	.	.	-1%
Cc1ccc(C(=O)OCc2nnc(-c3ccccc3)o2)cc1S(=O)(=O)N1CCOCC1	.	-11%	.	.	.	1%
CSc1ccc(/C=N/NC(=O)c2cccc(O)c2)cc1	8.9µM*	-9%	2%	76	27*	-11%
Cc1cc(C(=O)N/N=C/c2cccs2)no1	0%	-19%	-1%	58*	40*	3%
COc1cccc(NC(=O)CN(C)C(C)C(=O)NC(=O)NC2CCCCC2)c1 (configuration not stated)	.	-1%	.	.	.	1%
COc1ccc(Cl)cc1Nc1nc(-c2cccnc2)cs1	-1%	-12%	-25%	-1	11	5%
COc1ccc(C2C=C(C)Nc3nc4ccccc4n32)cc1 (configuration not stated)	-2%	-1%	.	111*	43*	6%
Cc1nnc(NC(=O)C2CCCN2C(=O)Nc2ccccc2)s1 (configuration not stated)	-1%	-1%	8%	-5	7	4%
COc1cccc(/C=N\NC(=O)c2ccc(C)nc2)c1	-3%	1%	-13%	46*	29*	-4%
O=C1c2ccccc2C(c2nnnn2-c2ccc3c(c2)OCCO3)N1CCOc1ccccc1 (configuration not stated)	.	.	.	.	.	-3%
Cc1cccc(CC(=O)NC2CCCCCC2)c1	0%	-4%	-3%	76	14*	-3%
Cc1cc(C)n2nc(C(=O)Nc3nccs3)nc2n1	-13%	1%	-2%	84*	23*	-1%
O=C1CN(C(=O)COc2ccc(Cl)cc2)C(c2ccccc2)c2cc(Br)ccc2N1 (configuration not stated)	.	.	.	.	.	0%
COc1ccc(C(CNC(=O)C(CCSC)NC(=O)c2ccccc2OC)N2CCCCC2)cc1 (configuration not stated)	-2%	11%	1%	-2	-1	0%
O=c1c2ccccc2nc2n1CCO2	-1%	-2%	1%	3	-2	-9%
N#Cc1c2n(c(=S)n(-c3ccc(F)cc3)c1=O)CCCCC2	-1%	-1%	.	-9	-8	10%
CCN(CC)c1ccc(C2Nc3cccc4cccc(c34)N2)cc1	-1%	2%	15%	24	25*	-4%
O=C(Nc1ccc2c(c1)OCO2)N1CCC(CO)(CC2CCCCO2)CC1 (configuration not stated)	6%	-2%	2%	46*	17*	-6%
SMILES	LmPK inh	SARS PLP yeast	NS1 inh	Shiga toxin inh	CHX counter	Tb PYK inh
CC(CN1CCCCC1)OC(=O)c1ccc2c(c1)OCCO2 (configuration not stated)	-3%	-2%	0%	70*	43*	2%
O=C(CCCN1CCN(c2ccc(F)cc2)CC1)NC1c2ccccc2CSc2ccccc21 (configuration not stated)	.	.	.	.	.	-8%
Cc1cccc(NC(=O)Cn2nnc(-c3cccs3)n2)c1C	-1%	6%	-43%	13	-2	-11%
C=CCn1c(=O)c(C(=O)NCc2ccccc2Cl)c(O)c2ccccc21	-3%	-5%	-7%	.	-2	-2%
CC1(C)Cc2c(ccc3ccccc23)C(=O)N1	5%	-7%	-10%	16	11*	5%
C(=N\Nc1nn[nH]n1)/c1ccccc1	0%	17%	-7%	-7	-3	1%
CNCc1cc2ccc(C)cc2[nH]c1=O	2%	7%	-5%	-18	-6	-26%
COc1ccc2c(c1)C(=O)CC(c1ccc3c(c1)OCCO3)O2 (configuration not stated)	11%	-1%	-13%	61*	43*	0%
COc1ccc(-c2nc3ccccc3n2OCC(=O)O)cc1	-29%	-1%	2%	25	21*	-2%
O=C(CN1CCN(CC(=O)Nc2cccc(F)c2)CC1)NCC1(N2CCOCC2)CCCCC1	.	-6%	.	.	.	-12%
O=C(O)C(Cc1ccccc1)Nc1ccc([N+](=O)[O-])cc1[N+](=O)[O-] (configuration not stated)	7%	1%	-20%	32	20*	-10%
Cc1nc(C)c(-c2csc(Nc3ccc(C(=O)O)c(O)c3)n2)s1	-2%	13%	12%	-5	6	-18%
CC(OC(=O)CN1C(=O)C2C3C=CC(C4CC34)C2C1=O)C(=O)c1ccccc1 (configuration not stated)	-4%	6%	-11%	-6	-2	6%
Cc1ccc(-c2cnc3ccccc3n2)cc1C	?	0%	-38%	63*	28*	-11%
N#CCC(=O)Nc1ccc(C(=O)OCC(=O)c2ccc3c(c2)OCO3)cc1	.	2%	.	.	.	-4%
O=C(N/N=C/c1ccccc1Br)c1ccc(CSc2cccc3cccnc23)cc1	-3%	-4%	10%	8	12*	.
O=C(CCNC(=O)C1CCN(S(=O)(=O)c2ccc(F)cc2)CC1)NCc1cccnc1	2%	7%	2%	26	-7	3%
COC(=O)c1ccc(Nc2nc3ccc(C)cc3n3cnnc23)cc1	2%	0%	-1%	51	17	-3%
CC(C)(CO)NC(=O)CCCOc1ccc(Cl)cc1Cl	-2%	3%	-2%	54*	50*	-8%
O=C(CC1SC(=O)N(c2ccccc2)C1=O)Nc1ccccc1 (configuration not stated)	3%	-17%	-91%	51*	51*	4%
O=C(Nc1nc(-c2cccnc2)cs1)c1cccc([N+](=O)[O-])c1	-2%	-1%	7%	31	-1	-1%
O=C(CC(C(=O)O)c1ccc(Cl)cc1)c1ccccc1 (configuration not stated)	-7%	0%	.	-15	5	-11%
N#C/C(=C\c1ccccc1[N+](=O)[O-])c1nc(C2CC2)cs1	-1%	-64%	-27%	58*	57*	-12%
O=C(NC(c1ccc(-c2ccccc2)cc1)c1cnccn1)C1CCN(Cc2cccs2)CC1 (configuration not stated)	.	.	.	.	.	-1%
C/C(=N/NC(=O)c1ccco1)c1ccc(NC(=O)c2ccc(Br)o2)cc1	-4%	-7%	-37%	96*	62*	-5%
NC(=O)c1ccccc1NC(=O)CCCc1ccccc1	0%	2%	-15%	.	20*	1%

Bioassay records from PubChem BioAssay.
